Drawing on PubChem BioAssay, this text covers composite z-score, z-score and composite Z-score for six compounds.

Assay [1] has as its system Human papillomavirus type 1a protein E7 (residues 44-93). Kind of assay: small molecules binding HPV E7 44-93 – biochemical, small-molecule microarray, residues 44-93, 635 nm fluorescence, primary screen (AID 1108).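 Also: E7 fragment applied at 1 µg/mL in TBST for 1 h at 4 C; score combines spot fluorescence with its signal to noise ratio.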 The note with it: fluorescence 635 nm, higher = more signal.
A short description of assay [2]: hepatitis C replication reporter changes, two-sided – Huh7 cells, luciferase reporter, HCV replication inhibitor project, primary screen (AID 1109).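 Also: huh7 hepatoma cells harbouring a luciferase neomycin HCV replicon reporter; luciferase luminescence as measure of HCV replicon replication; test concentration not given here.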 The conditions noted are these: Huh7 HCV replicon luciferase reporter, 48 h; higher = more signal.
In assay [3] the target is Left-right determination factor 2 (Homo sapiens) (UniProt O00292). Nature of the assay: small molecules binding LEFTY2 protein – biochemical, small-molecule microarray, 635 nm fluorescence scan, primary screen (AID 1110). The note with it: higher = more signal.
Left-right determination factor 2 (Homo sapiens), sequence (O00292 whole entry, looked up): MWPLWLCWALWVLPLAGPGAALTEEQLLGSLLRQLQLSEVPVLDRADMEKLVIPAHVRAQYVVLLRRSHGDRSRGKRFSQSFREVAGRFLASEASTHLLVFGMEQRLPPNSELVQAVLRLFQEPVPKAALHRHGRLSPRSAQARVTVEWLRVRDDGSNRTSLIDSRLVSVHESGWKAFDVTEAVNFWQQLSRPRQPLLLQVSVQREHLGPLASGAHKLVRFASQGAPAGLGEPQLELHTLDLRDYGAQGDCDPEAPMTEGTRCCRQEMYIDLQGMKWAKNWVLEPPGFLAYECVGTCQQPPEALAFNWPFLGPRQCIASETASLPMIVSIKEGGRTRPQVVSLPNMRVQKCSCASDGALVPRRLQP
Assay [4] concerns the target Calmodulin-1 (Homo sapiens) (UniProt P0DP23). Nature of the assay: small molecules binding calmodulin-1 with EGTA – biochemical, small-molecule microarray, Cy5-labelled CALM1, profiling panel (AID 1111).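 Also: labelled calmodulin applied in Tris saline Tween buffer holding calcium plus EGTA and DTT.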 The conditions noted are these: Cy5-CALM1 binding fluorescence, higher = more signal.
Assay [5] shares this target. Kind of assay: small molecules binding Ca-loaded calmodulin-1 – biochemical, small-molecule microarray, Cy5-labelled CALM1, plus calcium, artefact control for SMM control-protein annotation, profiling panel (AID 1112).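 Also: score merges spot fluorescence with signal to noise from triplicate slides.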 The note with it: Cy5-CALM1 binding fluorescence, higher = more signal.
Assay [6] is described as follows: probe aWnt5a binding to arrayed compounds – biochemical, biotinylated probe, 635/667 nm fluorescence, primary screen (AID 1113).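 Also: score merges 667 nm fluorescence intensity with signal-to-noise per printed feature.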 The note with it: small-molecule microarray, higher = more signal.
Assay [7] is described as follows: probe aShh binding to arrayed compounds – biochemical, biotinylated probe, 635/667 nm fluorescence, primary screen (AID 1114).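 Also: probe is biotin-labelled aShh protein from a stem cell growth factor screen; measures binding of labelled protein to compounds printed on the slide; score merges feature fluorescence at 667 nm with signal-to-noise.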 The note with it: small-molecule microarray, higher = more signal.
Assay [8] in a line: probe aNog binding to arrayed compounds – biochemical, biotinylated probe, 635/667 nm fluorescence, primary screen (AID 1115).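 Also: probe is biotinylated aNog protein used at 0.15 µg/mL for 1 h at 4 C; z-score combines 667 nm fluorescence of each spot with its signal to noise.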 The note with it: small-molecule microarray, higher = more signal.
In assay [9] the target is Torsin-1A-interacting protein 1 (Homo sapiens) (UniProt Q5JTV8). Nature of the assay: compound microarray binding of lysate hLAP1 – cell lysate, small-molecule microarray, COS7 lysate, 635/667 nm fluorescence, primary screen (AID 1116). The conditions noted are these: 635 nm fluorescence, higher = more signal.
Torsin-1A-interacting protein 1 (Homo sapiens), sequence (Q5JTV8 whole entry, looked up): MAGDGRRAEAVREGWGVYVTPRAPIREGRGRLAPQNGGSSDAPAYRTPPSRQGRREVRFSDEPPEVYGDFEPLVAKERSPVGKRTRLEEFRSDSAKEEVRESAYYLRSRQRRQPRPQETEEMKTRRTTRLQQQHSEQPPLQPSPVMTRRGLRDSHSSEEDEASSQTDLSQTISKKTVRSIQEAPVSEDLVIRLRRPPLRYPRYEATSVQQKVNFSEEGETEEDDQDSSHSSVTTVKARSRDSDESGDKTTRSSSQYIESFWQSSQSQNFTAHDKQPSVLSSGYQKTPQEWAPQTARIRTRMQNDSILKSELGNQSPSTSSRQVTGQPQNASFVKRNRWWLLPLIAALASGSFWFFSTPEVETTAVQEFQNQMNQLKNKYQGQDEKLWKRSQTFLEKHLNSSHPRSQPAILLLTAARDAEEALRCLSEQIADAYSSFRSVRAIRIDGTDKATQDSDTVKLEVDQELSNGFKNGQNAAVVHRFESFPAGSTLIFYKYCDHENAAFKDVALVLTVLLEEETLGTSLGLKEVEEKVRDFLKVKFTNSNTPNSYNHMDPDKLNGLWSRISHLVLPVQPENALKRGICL
Assay [10] deals with Alpha-bungarotoxin (Bungarus multicinctus) (UniProt P60615). Kind of assay: compounds binding labelled alpha-BTX control protein – biochemical, small-molecule microarray, Alexa647 label, 635/667 nm fluorescence, artefact control for SMM control protein annotation, profiling panel (AID 1117). The note with it: alpha-BTX-A647 binding fluorescence, higher = more signal.
Alpha-bungarotoxin (Bungarus multicinctus), sequence (P60615 whole entry, looked up): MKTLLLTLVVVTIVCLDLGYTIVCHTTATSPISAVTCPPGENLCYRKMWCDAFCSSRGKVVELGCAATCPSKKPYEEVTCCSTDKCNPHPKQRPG
The target in another assay is Albumin (Bos taurus) (UniProt P02769). Kind of assay: compounds binding labelled BSA control protein – biochemical, small-molecule microarray, Alexa647 label, 635/667 nm fluorescence, artefact control for SMM control protein annotation, profiling panel (AID 1118).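 Also: score merges 667 nm emission intensity and signal-to-noise per printed compound spot.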 The note with it: BSA-A647 binding, fluorescence 635 nm, higher = more signal.
Albumin (Bos taurus), sequence (P02769 whole entry, looked up): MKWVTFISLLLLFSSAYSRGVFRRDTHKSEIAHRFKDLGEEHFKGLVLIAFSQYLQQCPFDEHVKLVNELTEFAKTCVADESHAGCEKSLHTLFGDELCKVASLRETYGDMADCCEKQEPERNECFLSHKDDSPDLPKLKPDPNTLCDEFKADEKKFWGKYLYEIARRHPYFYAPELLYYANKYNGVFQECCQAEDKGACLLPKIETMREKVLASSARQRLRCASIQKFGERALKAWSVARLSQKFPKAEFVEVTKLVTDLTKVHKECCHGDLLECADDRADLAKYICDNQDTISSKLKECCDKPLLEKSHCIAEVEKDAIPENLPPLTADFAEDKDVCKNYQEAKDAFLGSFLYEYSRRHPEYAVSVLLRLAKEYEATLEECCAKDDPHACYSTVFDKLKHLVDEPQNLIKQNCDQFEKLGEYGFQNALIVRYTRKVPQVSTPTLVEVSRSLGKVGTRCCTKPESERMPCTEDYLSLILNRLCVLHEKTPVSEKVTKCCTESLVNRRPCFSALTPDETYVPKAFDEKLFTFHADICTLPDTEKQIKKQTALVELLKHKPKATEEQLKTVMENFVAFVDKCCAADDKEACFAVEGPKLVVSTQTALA
Assay [11] is described as follows: probe aXIP binding to arrayed compounds – biochemical, NeuroSMM set, 635/667 nm fluorescence, primary screen (AID 1119).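 Also: probe is the protein aXip251-270 applied at 1 µg/mL to compound-printed slides; binding of probe to printed compounds measured as 667 nm fluorescence plus signal to noise.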 The conditions noted are these: small-molecule microarray, higher = more signal, called active from +8 up or from −8 down.
A short description of assay [12]: probe aNOTCH3 binding on compound microarray – biochemical, small-molecule microarray, 635/667 nm fluorescence, primary screen (AID 1120).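 Also: probe is a biotin-tagged antibody raised against NOTCH3 rather than NOTCH3 protein; score merges spot fluorescence near 667 nm with spot signal to noise.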 The note with it: higher = more signal.
Assay [13] can be described thus: probe aNOTCH2 binding on compound microarray – biochemical, small-molecule microarray, 635/667 nm fluorescence, primary screen (AID 1121).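 Also: score merges feature fluorescence read at 667 nm with its signal to noise.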 The note with it: higher = more signal.
The target in assay [14] is Carbonic anhydrase 2 (Homo sapiens) (UniProt P00918). Kind of assay: compounds binding carbonic anhydrase 2 – biochemical, small-molecule microarray, Alexa647-labelled CAII, profiling panel (AID 1122). The note with it: CAII-A647 binding fluorescence, higher = more signal.
The nature of assay [15]: COS7 lysate on small-molecule microarray, probe aHis, 635 nm (AID 1123).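 Also: z-score combines 667nm fluorescence intensity with signal-to-noise per printed compound spot.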 The conditions noted are these: COS7 cell lysate, fluorescence, higher = more signal.
Assay [16] in a line: probe aLAP1 signal on lysate-treated microarray – cell lysate, small-molecule microarray, COS7 lysate, primary screen (AID 1124).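 Also: lysate comes from COS7 cells expressing LAP1 and is applied at 0.3 µg/mL; score merges spot fluorescence near 667 nm with signal-to-noise over triplicate slides.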 The note with it: probe aLAP1, fluorescence, higher = more signal.
The subject of a further assay is Sam68 (KHDRBS1). Kind of assay: compounds binding KHDRBS1 protein – biochemical, small-molecule microarray, 635 nm fluorescence, primary screen (AID 1125).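 Also: score merges 667 nm channel intensity with signal to noise over triplicate slides.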 The note with it: higher = more signal.
The subject of assay [17] is Chordin-like protein 2 (CHRDL2). Kind of assay: compounds binding chordin-like 2 – biochemical, small-molecule microarray, 635 nm fluorescence, primary screen (AID 1126).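 Also: printed compound slides probed with Chrdl2 protein at 4 µg/mL for 1 h at 4 C; score merges 667 nm emission intensity with signal to noise over three replicate slides.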 The note with it: fluorescence 635 nm, higher = more signal.
Assay [18] addresses Concanavalin-A (Canavalia ensiformis) (UniProt P02866). Kind of assay: compounds binding concanavalin A lectin – biochemical, small-molecule microarray, Alexa647 label, 635 nm, artefact control for SMM control protein annotation, primary screen (AID 1127).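 Also: z combines 667 nm emission intensity with signal-to-noise across three replicate slides.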 The conditions noted are these: ConA-A647 binding fluorescence, higher = more signal.

Active and inactive are the calls of the source.

Concanavalin-A (Canavalia ensiformis), sequence (P02866 whole entry, looked up): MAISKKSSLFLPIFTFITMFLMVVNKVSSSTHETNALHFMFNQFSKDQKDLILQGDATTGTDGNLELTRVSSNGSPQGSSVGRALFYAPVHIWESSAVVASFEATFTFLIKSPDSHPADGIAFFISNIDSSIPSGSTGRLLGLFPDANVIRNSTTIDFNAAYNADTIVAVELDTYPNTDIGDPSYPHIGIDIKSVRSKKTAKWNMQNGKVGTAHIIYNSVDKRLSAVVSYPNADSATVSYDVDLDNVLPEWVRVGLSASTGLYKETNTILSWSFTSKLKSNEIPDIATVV

Consider `CCOC(=O)C[C@H]1[C@H](OC(=O)Cc2ccc3c(c2)OCO3)[C@@H](NC(=O)C2CCCCC2)c2cc(OCCCO)ccc2N1C(=O)c1ccc2ccccc2n1`, for which the composite z-score in assay [1] was 1.33; in assay [3], 0.924; in [4], 0.0105; in [5], -0.896; in assay [6], -0.1; in assay [7] it was -0.164. Moreover, the composite z-score in assay [8] came to 0.0862; in [9], 0.746; in assay [10] it was 0.663; with Albumin (Bos taurus), 0.245; in assay [12], 0.0418; in assay [13], 0.358. The composite z-score turned out to be 0.312 in assay [14]; 0.746 in assay [15]; 0.15 in assay [16]; 1.08 with Sam68 (KHDRBS1); 1.21 in assay [17]; 0.662 in assay [18]. For the same compound, the z-score in assay [2] was -1.27. Moreover, the composite Z-score in [11] is -0.608 (inactive).

Take `CN(C)CCCN1C(=O)[C@@]2(c3ccc([N+](=O)[O-])cc3)CC(=O)N(CC34CC5CC(CC(C5)C3)C4)[C@@H]2c2ccc(CO)cc21`: the composite z-score in assay [1] was 0.869; in assay [3], -0.741; in assay [4], -0.301; in [5], -0.828; in [6], -0.152; in assay [7], 0.111. Also, the composite z-score in assay [8] is -0.302; in [9] it was -0.301; in assay [10], -0.0251; with Albumin (Bos taurus), -0.348; in assay [12], -0.208; in assay [13], -0.0391. The composite z-score in [14] was 0.76; in assay [15] it was 1.08; in [16], 0.538; in the assay on Sam68 (KHDRBS1), 0.503; in [17], -0.304; in [18], 0.412. The compound further returned a z-score in [2] of -1.49. For the same compound, the composite Z-score in [11] was -0.184 (inactive).

As for `O=C(O)[C@H](Cc1ccccc1)n1cc(-c2ccccn2)nn1`, the composite z-score was 0.55 in [1]; -0.0097 in [3]; 0.429 in assay [4]; 0.33 in assay [5]; -0.152 in assay [6]; -0.0866 in assay [7]. The composite z-score in assay [8] is -0.0827; in [9] it was 0.524; in [10] it was 0.35; in the assay with Albumin (Bos taurus), 0.672; in [12], -0.0311; in assay [13] it was -0.1. The composite z-score came out at 0.285 in [14]; 0.383 in [15]; 0.132 in [16]; 0.614 with Sam68 (KHDRBS1); 0.129 in [17]; 0.862 in assay [18]. Also, the z-score in assay [2] worked out at 0.107. Also, the composite Z-score in assay [11] was -0.341 (inactive).

Consider `CCC[C@@H]1C[C@@]1(CCC)[C@@H](NP(=O)(c1ccccc1)c1ccccc1)c1ccc(Cl)cc1`, for which the composite z-score was -0.213 in assay [1]; -0.427 in assay [3]; -0.915 in assay [4]; -1.31 in assay [5]; -0.127 in assay [6]; 1.44 in assay [7]. The composite z-score in assay [8] is -0.532; in [9], -0.357; in assay [10], -0.846; with Albumin (Bos taurus), -0.811; in [12] it was 0.0306; in assay [13], -0.0166. Also, the composite z-score in assay [14] is -0.0589; in assay [15], 0.772; in [16], 0.38; with Sam68 (KHDRBS1), 0.179; in [17], 0.603; in [18], -0.765. The same compound showed a z-score in assay [2] of -1.62. The composite Z-score in assay [11] was -1.49 (inactive).

In the case of `[N-]=[N+]=NCc1ccccc1C[C@@]1(C(=O)NCCN2CCOCC2)N=C(c2ccc(OCCCO)cc2)O[C@@H]1c1ccccc1N=[N+]=[N-]`, the composite z-score is 1.4 in [1]; -0.429 in assay [3]; 1.16 in [4]; 0.415 in [5]; 0.168 in assay [6]; 0.0141 in assay [7]. For the same compound, the composite z-score in assay [8] was 0.78; in assay [9] it was 0.948; in assay [10], 1.89; with Albumin (Bos taurus) it was 0.678; in assay [12], 0.163; in [13], -0.116. Moreover, the composite z-score in [14] is 0.419; in assay [15], 1.6; in assay [16], 0.276; in the assay with Sam68 (KHDRBS1), 1.3; in [17], -0.396; in assay [18], 1.09. In assay [2], this compound returned a z-score of -3.07. Also, the composite Z-score in [11] is 0.653 (inactive).

Regarding `O=C1O[C@@H](c2ccccc2)[C@@H](c2ccccc2)N2[C@@H](c3ccc(O)cc3)[C@]3(C(=O)Nc4ccc(C#CCCO)cc43)[C@@H](C(=O)NC[C@H](O)c3ccccc3)[C@H]12`, the composite z-score in assay [1] is 0.334; in assay [3], -1.87; in assay [4], -0.282; in assay [5], 0.374; in assay [6], -0.243; in assay [7], 0.057. The composite z-score in [8] was 1.4; in assay [9], -0.138; in assay [10] it was -0.588; with Albumin (Bos taurus), 0.273; in [12] it was -0.158; in assay [13], -0.167. For the same compound, the composite z-score was 0.724 in assay [14]; -0.112 in [15]; 0.102 in assay [16]; 0.249 in the assay on Sam68 (KHDRBS1); -1.39 in [17]; -0.101 in assay [18]. In addition, the z-score in assay [2] was found to be 0.0035. The composite Z-score in assay [11] was 1.62 (inactive).
